DT40 TDP1 no CPT – qHTS for Inhibitors of human tyrosyl-DNA phosphodiesterase 1 (TDP1): qHTS in cells in absence of CPT; DT40 Tdp1-/- hTDP1 cells, no CPT, ATP luminescence, 48 h; Potency, µM (highest dose often 46.2 µM), most hits filed as inhibitors; 420,000 tested, 15% active; AID 686978, 2013; note: nearly all actives have a fitted effect of over 55% in size
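No-CPT arm: Tdp1-/-;hTDP1 DT40 cells (400/well) plus compounds, incubated ≥48 hr at 37 °C. Readout CellTiter-Glo luminescence.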
TDP1 block – TDP1 (human) enzyme inhibition; AID 485290; recombinant TDP1, AlphaScreen DNA substrate cleavage; 350,000 tested, 0.28% active; Potency, µM (highest dose often 130 µM), usual class: inhibitors; note: nearly all actives have a fitted effect of over 40% in size
Target sequence (Q9NUW8 whole entry, looked up): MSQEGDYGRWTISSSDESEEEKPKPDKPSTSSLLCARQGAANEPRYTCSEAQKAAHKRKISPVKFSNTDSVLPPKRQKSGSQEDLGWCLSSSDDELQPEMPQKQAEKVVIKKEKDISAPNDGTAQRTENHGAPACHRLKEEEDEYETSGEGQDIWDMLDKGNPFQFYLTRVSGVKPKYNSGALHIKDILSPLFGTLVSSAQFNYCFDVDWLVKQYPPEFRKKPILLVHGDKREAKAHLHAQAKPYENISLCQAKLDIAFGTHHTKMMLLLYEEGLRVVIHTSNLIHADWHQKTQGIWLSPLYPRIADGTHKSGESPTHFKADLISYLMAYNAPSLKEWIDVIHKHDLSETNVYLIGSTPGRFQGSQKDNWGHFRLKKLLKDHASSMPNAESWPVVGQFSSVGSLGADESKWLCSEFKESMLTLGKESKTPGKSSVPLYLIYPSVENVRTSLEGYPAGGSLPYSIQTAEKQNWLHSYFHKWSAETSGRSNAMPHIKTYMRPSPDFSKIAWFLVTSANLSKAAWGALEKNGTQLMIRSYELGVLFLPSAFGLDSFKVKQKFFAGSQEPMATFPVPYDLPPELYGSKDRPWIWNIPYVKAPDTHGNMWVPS
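Recombinant human Tdp1 (E. coli-expressed, 1 nM final) preincubated with compounds 15 min at room temperature, then 5'-biotin/3'-phosphotyrosine-FITC DNA substrate (15 nM final) added for 5 min. AlphaScreen beads (10 ug/ml final) added 10 min; cleavage lowers signal.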
IL-1B inflam inh – inhibitors of inflammasome signaling (IL-1 beta secretion); THP-1 LPS/ATP IL-1B secretion, AlphaLISA, 16 h; hits give low values; activity change, % at 57.5 µM; 360,000 tested, 4.7% active; in the data active = activity change below about -50%; inconclusive = mostly about -30% to -49%
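THP-1 cells pretreated 1 hr with compounds (up to 57.5 uM final), then stimulated with LPS (250 ng/mL final) plus ATP (1.25 mM final); secreted IL-1B measured by AlphaLISA after 16 hr, decreased signal indicating inhibition.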
TDP1 cell CPT – DT40-hTDP1 cell growth loss with CPT | chicken DT40 Tdp1-/-;hTDP1 cells + 20 nM CPT, ATP luminescence, 48 h | Potency, µM (doses to about 46.2 µM), actives largely listed as inhibitors | 420,000 tested, 12% active | AID 686979; note: nearly all actives have a fitted effect of over 55% in size
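Chicken DT40 Tdp1-/- cells stably complemented with human TDP1 were seeded at 400 cells/well in medium containing 20 nM camptothecin, exposed to pin-transferred compounds, and grown at 37 °C for at least 48 hr. Viability was read as ATP luminescence.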
TGFb inhibitor – TGF-b pathway inhibition; HepG2 CAGA-GFP TGF-b/SMAD3 reporter, GFP fluorescence, 18 h; TGF-beta stimulated, 500 pg/mL final; 410,000 tested, 1.2% active; AID 588855; Potency, µM (series often up to 46.1 µM), most hits filed as inhibitors; note: nearly all actives have a fitted effect of over 65% in size
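Per well, imaged GFP fluorescence of HEPG2 CAGA-GFP cells gives the signal; cells get compound, then TGF-beta (500 pg/mL final), 18 h at 37 degrees C; %Activity versus -TGF-beta and +DMSO controls.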
HepG2 tox – HepG2 cytotoxicity, counter-screen for TGF-b inhibitors. HepG2 CAGA-GFP viability, ATP luminescence, 18 h. Potency, µM (top dose mostly 46.1 µM), usual class: cytotoxic. 410,000 tested, 0.76% active. AID 588856
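HepG2 CAGA-GFP cells (1000/well, DMEM with 1% FBS) received compound, then TGF-beta at 500 pg/mL final, and were incubated 18 hours at 37 degrees C. Viability was read by CellTiter-Glo luminescence. Media-only wells were set as complete cell-killing and DMSO as no toxicity.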
Numbers stand for hits; 0 = inactive; ? = inconclusive; - = no result given; [ ] = remark or other dose. An excerpt weighted towards active compounds, which were near 18% of everything screened. Unless noted, calls come from the whole dose curve; as a rule, active = well fitted curve in the direction sought with a large enough effect; inconclusive = small, poorly fitted or top-dose-only effect, or another doubt; inactive = no such curve, though single readings can be large; an effect the other way counts as inactive or inconclusive.

SMILES	DT40 TDP1 no CPT	TDP1 block	IL-1B inflam inh	TDP1 cell CPT	TGFb inhibitor	HepG2 tox
Cc1cc(OCC(=O)N(C)C2CCCCC2)ccc1Cl	0	0	?	0	0	0
O=C(NCCNc1ccc([N+](=O)[O-])cc1)c1cccc(Br)c1	0	0	0	0	0	0
Cc1c(C(=O)Nc2ccc(S(=O)(=O)N3CCOCC3)cc2)cccc1[N+](=O)[O-]	?	-	0	?	0	0
Cn1nc(C(C)(C)C)cc1C(=O)NCc1cc(F)cc2c1OCOC2	3.7µM	0	0	9.2µM	?	0
Cc1ccc(C(=O)N/C(=C\c2cccs2)c2nc3ccccc3[nH]2)cc1	?	0	0	16µM	?	0
Cc1c(C(=O)Nc2ccc(F)cc2)cn2c(nc3ccccc32)c1C#N	0	-	0	0	0	0
CCN(CC)C(=O)CSc1nc2sc3c(c2c(=O)n1CCOC)CCC3	0	-	0	0	0	0
Cc1ccc(/C=C(\C#N)C(=O)Nc2ccccn2)o1	0	0	0	0	0	0
COc1ccccc1CNC(=O)Cn1c(=O)oc2cc(S(=O)(=O)N3CCCC3)ccc21	29µM	0	0	13µM	0	0
COc1cc(/C=C2/SC(=S)NC2=O)ccc1OS(=O)(=O)c1ccc(C)cc1	15µM	0	-53	?	16µM	0
COc1cc(/C=c2/sc3nc(-c4ccccc4)c(-c4ccccc4)n3c2=O)cc(OC)c1OC	10µM	0	0	6.5µM	0	0
Clc1ccc(-c2noc(CSc3nnc(Cc4cccs4)n3-c3ccccc3)n2)cc1	?	0	0	?	?	0
CCN(CC)S(=O)(=O)c1ccc(C(=O)OCCN2C(=O)c3cccc4c(N5CCOCC5)ccc(c34)C2=O)cc1	18µM	0	0	?	0	0
CC1CCN(S(=O)(=O)c2cccc(-c3nnc(-c4cccnc4)o3)c2)CC1	0	0	0	0	0	0
Cc1nccn1CC(O)COc1ccc(Cl)cc1Cl (configuration not stated)	14.6µM	-	0	?	0	0
CC(C)(C)c1ccc(S(=O)(=O)/C=C/C#N)cc1	0.56µM	0	-	0.79µM	?	0
O=C(N/N=C/C(Br)=C\c1ccccc1)c1n[nH]c2c1CCC2	0.231µM	0	0	0.231µM	?	0
CCOC(=O)Cc1csc(N/N=C/c2ccccc2)n1	?	0	0	?	0	0
CC1CCN(S(=O)(=O)c2ccc3c(ccn3CCC(=O)N3CCCCC3)c2)CC1	6.5µM	0	0	?	0	0
Fc1ccc(-n2ncc3c(N4CCN(c5ccccc5F)CC4)ncnc32)cc1	0	0	-	0	0	0
CCOC(=O)Cn1c(=O)c(F)cn(Cc2ccc(OC)c([N+](=O)[O-])c2)c1=O	0	0	0	0	0	0
COC(=O)C/C=C\[C@@H](C)[C@@H](/C=N\O[C@@H](C)c1cc(-c2c(C)cc(C)cc2C)no1)NS(=O)(=O)c1ccc(C)cc1	-	0[21 µM]	-	-	-	-
O=C(c1ccc2c(c1)N(Cc1cccc(Cl)c1)C(=O)c1ccccc1S2=O)N1CCN(c2cccc(C(F)(F)F)c2)CC1 (configuration not stated)	10µM	0	-	16µM	?	0
COCC#Cc1ccc(C2C(C)CCC3C(=O)N4C(CCC(C)C4c4ccc(C#CCOC)cc4)C(=O)N32)cc1 (configuration not stated)	-	0[21 µM]	-	-	-	-
COC(=O)[C@@H]1C[C@@H](NC(=O)c2cccc3c(C)c(C)[nH]c23)CN1Cc1cccc2ccccc12	0	-	-	0[9.04 µM]	-	-
SMILES	DT40 TDP1 no CPT	TDP1 block	IL-1B inflam inh	TDP1 cell CPT	TGFb inhibitor	HepG2 tox
CCOc1ccc(NC(=O)COC(=O)Cc2ccsc2)cc1	0	0	0	0	0	0
CCn1cc(C(=O)NCc2ccccc2OC)c(=O)c2cc(S(=O)(=O)N3CCCCC3)ccc21	?	0	-	18µM	?	0
CC(C)(C)n1ncc2c(=O)n(Cc3ccc(Cl)c(F)c3)cnc21	-	-	-	-	0	0
COC(=O)C(NS(=O)(=O)c1cccc(S(=O)(=O)NC(C(=O)OC)c2ccccc2)c1)c1ccccc1 (configuration not stated)	0	-	0	0	0	0
CC(C)Oc1cc(F)ccc1-c1cc(C(=O)NC2CCCCC2)[nH]n1	?	-	0	20.6µM	0	0
O=[N+]([O-])c1ccc(N2CCN(c3ccccc3F)CC2)nc1	0	-	0	0	0	0
Cc1ccccc1CN1CCc2nc(Nc3ccc4c(c3)OCCO4)ncc2C1	20.6µM	0	-	23.1µM	0	0
COc1ccc(CCNC(=O)CSc2nc3nc(C)c(Cc4ccc(C)cc4)c(C)n3n2)cc1OC	21µM	0	-	?	?	0
c1coc(-c2cc3nc(NC4CCCCC4)ccn3n2)c1	21µM	-	0	?	0	0
COc1ccc(-c2nc(CSCC(=O)N3CCN(c4ccccc4)CC3)c(C)o2)cc1	10.3µM	0	-	10.3µM	?	0
O=C(NC[C@@H](O)CO)c1c(I)c(C(=O)NC[C@@H](O)CO)c(I)c(N(CCO)C(=O)CO)c1I	-	0[21 µM]	-	-	-	-
COc1ccc(OC)c(NC(=O)CN2C(=O)CCc3cc(S(=O)(=O)N4CCCCC4)ccc32)c1	?	0	-	26µM	?	0
Cc1nc(SCc2ccc(F)cc2)c2oc3ccccc3c2n1	0	0	0	0	0	0
O=C(CN1CCN(CC(=O)Nc2ccccc2Cc2ccccc2)CC1)Nc1ccccc1Cl	12µM	0	0	10µM	0	0
N#Cc1ccc(-c2csc(NC(=O)C3CC3)n2)cc1	0.37µM	0	0	0.73µM	0	0
Cc1ccc(C(C)C)c(OCCSc2nc(-c3cccs3)nc3cc(=O)[nH]n23)c1	?	0	-	?	0	0
Cc1nn(Cc2ccccc2)c(Cl)c1/C=C1\NC(=S)NC1=O	0	0	-64	?	0	0
O=C(Nc1ccc(NS(=O)(=O)c2ccc([N+](=O)[O-])cc2)cc1)c1ccco1	0	0	0	0	0	0
CCn1c(/C=C2/C(=O)N(C)c3ccccc32)nc2ccccc2c1=O	16µM	0	0	?	0	0
C[C@H](CO)N1C[C@H](C)[C@@H](CN(C)S(C)(=O)=O)Oc2ccc(NC(=O)C3CC3)cc2C1=O	0	0	0	0	0	0
COC(=O)c1[nH]c(=O)c2ccccc2c1O	0	0	0	2.6µM	0	0
CN1CCc2c(c3ccccc3n2Cc2ccccc2)C1	18µM	0	0	16µM	0	0
Cc1ccc2[nH]c3ccccc3c(=O)c2c1	12µM	-	0	12µM	0	0
O=C(Cc1ccc(Cl)c(Cl)c1)NNC(=S)NCC1CCCO1 (configuration not stated)	0	0	0	0	0	0
O=C(NCCCn1ccnc1)/C(=C\c1ccc(Br)cc1)NC(=O)c1ccccc1	?	0	?	?	0	0
COc1ccc(N2CCN(C(c3cccs3)C(C)NC(=O)c3ccco3)CC2)cc1 (configuration not stated)	?	0	0	?	0	0
CCN(CC)S(=O)(=O)c1cccc(-c2nnc(SCC(=O)c3cc(C)n(C)c3C)o2)c1	20.6µM	0	0	20.6µM	?	0
CCOc1ccc(N(CC(=O)NC2CC2)S(=O)(=O)c2ccc(C)cc2)cc1	0	0	0	0	0	0

Screening data from PubChem BioAssay.
